PubChem BioAssay (NCATS)
Records with an inconclusive call do not appear. Calls of active or inactive are those of the source. Calls come from the whole dose curve; as a rule, active = well fitted curve in the direction sought with a large enough effect; inconclusive = small, poorly fitted or top-dose-only effect, or another doubt; inactive = no such curve, though single readings can be large; an effect the other way counts as inactive or inconclusive. Where a SMILES comes first, the peptide text is derived from it. The star is where a group is joined. Cbz = O=C(OCc1ccccc1)*; CH2Cl = ClC*

Key:
[1] = biological target: Glutathione peroxidase 1 (Homo sapiens) (UniProt P07203); experiment: Primary qHTS Assay for Inhibitors of Recombinant Selenoprotein Glutathione Peroxidase 1 (GPX1) (AID 1845191); note: nearly all actives have a fitted effect of over 65% in size; for activity, negative = inhibition: % is set by controls: 0 for no effect and ±100 for the full control effect
Method in brief: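 NADPH consumption tracked by fluorescence at 340/450 nm between t=0 and t=15 min, room temperature. Final mix: 10 nM GPX1, 100 nM glutathione reductase, 1 mM GSH, 0.5 mM NADPH, 0.5 mM cumene hydroperoxide, 0.01% BSA; 30 min compound–enzyme preincubation.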

[2] = biological target: Phospholipid hydroperoxide glutathione peroxidase GPX4 (Homo sapiens) (UniProt P36969); experiment: Primary qHTS Assay for Inhibitors of Recombinant Selenoprotein Glutathione Peroxidase 4 (GPX4) (AID 1845192); note: series mostly up to about 50 µM; % is set by controls: 0 for no effect and ±100 for the full control effect; nearly all actives have a fitted effect of over 65% in size
Method in brief: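 NADPH consumption followed by fluorescence at 340/450 nm, t=0 and after 15 min at room temperature. Reaction started with cumene hydroperoxide (0.5 mM final) after 30 min compound–GPX4 preincubation; final 200 nM GPX4, 100 nM GR, 1 mM GSH, 0.5 mM NADPH.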

[3] = biological target: Luciferin 4-monooxygenase (Photinus pyralis) (UniProt P08659); experiment: Primary firefly luciferase (FLuc) qHTS assay for identification of artifact compounds. (AID 1845220); note: nearly all actives have a fitted effect of over 60% in size
Method in brief: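 FLuc 10 nM; luciferin 10 uM; ATP 10 uM; Tris-acetate pH 7.6, Mg-acetate 10 mM; 15 min RT preincubation; 5 min reaction; luminescence.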

[4] = Primary fluorescence-based thiol-reactive (MSTI) qHTS assay for identification of artifact compounds. (AID 1845221);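 note: series mostly up to about 54 µM; thiol-reactive compounds lower the probe fluorescence signal; nearly all actives have a fitted effect of over 65% in size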
Method in brief: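 qHTS titration of compound; 4 uM MSTI, PBS pH 7.4, 2% DMSO; 1 h RT, dark; fluorescence 525/598 nm; normalized to Acetyl-MSTI and MSTI; 4-parameter Hill fit.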

[5] = tested on: Nanoluciferase (engineered Oplophorus gracilirostris luciferase); experiment: Primary Nanoluciferase (NLuc) qHTS assay for identification of artifact compounds. (AID 1845222);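 note: NLuc secreted into diluted conditioned medium of S16 cells; series mostly up to about 54 µM; 0% = DMSO and -100% = no enzyme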
Method in brief: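 NLuc from S16 cell medium (1:55) plus test compounds, 15 min, room temperature. Luminescence after Nano-Glo (1:100) addition, 5 min.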

Chain of Phospholipid hydroperoxide glutathione peroxidase GPX4 (Homo sapiens) (P36969 whole entry, looked up): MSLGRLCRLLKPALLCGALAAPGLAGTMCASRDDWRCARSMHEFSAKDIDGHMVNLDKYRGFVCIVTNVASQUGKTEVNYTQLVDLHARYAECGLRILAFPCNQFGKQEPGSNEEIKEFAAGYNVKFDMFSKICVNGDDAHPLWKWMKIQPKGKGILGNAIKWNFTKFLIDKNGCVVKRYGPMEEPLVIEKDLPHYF
Chain of Glutathione peroxidase 1 (Homo sapiens) (P07203 whole entry, looked up): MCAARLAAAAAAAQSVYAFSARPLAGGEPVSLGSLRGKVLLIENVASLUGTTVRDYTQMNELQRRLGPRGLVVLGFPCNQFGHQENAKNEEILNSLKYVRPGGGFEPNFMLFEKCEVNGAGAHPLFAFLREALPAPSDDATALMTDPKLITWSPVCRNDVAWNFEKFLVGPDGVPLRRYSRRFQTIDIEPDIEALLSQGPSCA

CC(C)C[C@H](NC(=O)CNC(=O)OCc1ccccc1)C(=O)N[C@@H](Cc1ccccc1)C(=O)CCl (Cbz-Gly-Leu-Phe-CH2Cl)
inactive: Potency [1] | Potency [2] | Potency [3] | Potency [4] | Potency [5]

Fc1ccc(-c2cncc(CN3CCN(c4cccc5c4OCCO5)CC3)c2)cc1
inactive: Potency [1] | Potency [2] | Potency [3] | Potency [4] | Potency [5]

CC(=O)O[C@H]1CC(C)(C)CC2[C@]13CO[C@@]21CCC2[C@@]4(C)CC[C@H](O[C@@H]5OC[C@H](O[C@@H]6O[C@H](CO)[C@@H](O)[C@H](O)[C@H]6O[C@@H]6OC[C@@H](O)[C@H](O)[C@H]6O)[C@H](O)[C@H]5O[C@@H]5O[C@H](CO)[C@@H](O)[C@H](O)[C@H]5O)[C@@](C)(CO)C4CC[C@@]2(C)[C@]1(C)C[C@H]3O (stereo not given in full)
inactive: Potency [1] | Potency [2] | outcome [3] inactive [at 11.6 µM] | activity change, negative = thiol reactive [4] 28.4% [at 11.5 µM] | activity, negative = inhibition [5] 2.37% [at 11.6 µM]

COc1ccccc1N1CCN(CC(C(=O)NC(C)(C)C)c2ccccc2)CC1 (stereo not given)
inactive: Potency [1] | Potency [2] | Potency [3] | Potency [4] | Potency [5]

COc1ccc(CN2CCN(C(=O)CCNC(=O)c3ccc(C(C)(C)C)cc3)CC2)cc1
inactive: Potency [1] | Potency [2] | Potency [3] | Potency [4] | Potency [5]

Cc1cn(CCN2CCN(c3ccccc3-c3cc(C#N)cc(C(=O)NCCCN4CCCC4)c3)CC2)c2ccccc12
inactive: Potency [1] | Potency [2] | Potency [3] | Potency [4] | Potency [5]

CCC/C=C\C=C/CCc1cc(O)c([C@@H]2O[C@H](CO)[C@@H](O)[C@H](O)[C@H]2O)c(O)c1C(=O)OC
inactive: Potency [1] | Potency [2] | Potency [3] | Potency [4] | Potency [5]
